From PubChem BioAssay (Tox21)
Values joined by “and” are separate entries in the source; they are usually repeats but may differ in a detail not shown here. Equal entries are not always repeated. Some structures have more than one record in an assay (separate samples or runs), and their calls can disagree. Active and inactive are the calls of the source. Unless noted, calls come from the whole dose curve; as a rule, active = well fitted curve in the direction sought with a large enough effect in the repeat runs; inconclusive = weak or mixed curves; inactive = no such curve, though single readings can be large; an effect the other way counts as inactive or inconclusive.

Columns and labels:
[1] = qHTS assay to identify small molecule antagonists of the glucocorticoid receptor (GR) signaling pathway - cell viability counter screen (AID 720693); note: nearly all actives have a fitted effect of over 55% in size; note: potency is the fitted concentration of half-maximal effect
[2] = qHTS assay for identifying genotoxic compounds that show differential cytotoxicity against isogenic chicken DT40 cell lines with known DNA damage response pathways - wild type cell line (AID 743012); note: nearly all actives have a fitted effect of over 60% in size; note: potency is the fitted concentration of half-maximal effect
Procedure, shortened: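 Using parental DT40 (300 cells/well), compounds delivered in DMSO incubate 40 h at 37 C/5% CO2. CellTiter-Glo reagent then stands 30 min at room temperature, and luminescence gives cell viability.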

[3] = qHTS assay for identifying genotoxic compounds that show differential cytotoxicity against isogenic chicken DT40 cell lines with known DNA damage response pathways - Rev3 mutant cell line (AID 743014); note: nearly all actives have a fitted effect of over 55% in size; note: potency is the fitted concentration of half-maximal effect
[4] = qHTS assay for identifying genotoxic compounds that show differential cytotoxicity against isogenic chicken DT40 cell lines with known DNA damage response pathways - Rad54/Ku70 mutant cell line (AID 743015); note: nearly all actives have a fitted effect of over 60% in size; note: potency is the fitted concentration of half-maximal effect
[5] = qHTS assay to identify small molecule antagonists of the androgen receptor (AR) signaling pathway - cell viability counter screen (AID 743033; note: nearly all actives have a fitted effect of over 45% in size; note: potency is the fitted concentration of half-maximal effect)
[6] = molecular target: Androgen receptor (Homo sapiens) (UniProt P10275); experiment: qHTS assay to identify small molecule agonists of the androgen receptor (AR) signaling pathway using the MDA cell line (AID 743040; note: nearly all actives have a fitted effect of over 20% in size)
Procedure, shortened: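 After a 5 h incubation at 37C and 0% CO2, MDA-kb2 reporter cells were dosed with compounds in DMSO and kept 16 h under the same conditions. Luciferase activity was then read as luminescence with ONE-Glo.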

[7] = qHTS assay to identify small molecule antagonists of the androgen receptor (AR) signaling pathway using the MDA cell line - cell viability counter screen (AID 743041; note: nearly all actives have a fitted effect of over 45% in size; note: potency is the fitted concentration of half-maximal effect)
Procedure, shortened: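 R1881-driven MDA-kb2 AR-luc cells, 3,000/well, were dosed with library compounds for 16 h; cell health came from CellTiter-Fluor fluorescence in the reporter wells.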

[8] = molecular target: Androgen receptor (Homo sapiens) (UniProt P10275); experiment: qHTS assay to identify small molecule antagonists of the androgen receptor (AR) signaling pathway using the MDA cell line (AID 743042; note: nearly all actives have a fitted effect of over 55% in size; note: potency is the fitted concentration of half-maximal effect)
Procedure, shortened: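 Antagonist mode: compounds plus R1881 agonist added to MDA-kb2 AR-luc cells, incubated 16 h at 37C. Luciferase reporter luminescence quantified, with multiplexed CellTiter-Fluor readout for cell viability.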

[9] = qHTS assay to identify small molecule antagonists of the thyroid receptor (TR) signaling pathway - cell viability counter screen (AID 743064); note: nearly all actives have a fitted effect of over 50% in size; note: potency is the fitted concentration of half-maximal effect
Procedure, shortened: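 In-well cytotoxicity read by CellTiter-Fluor (30 min, 37 C) following 23.5 h exposure of GH3 cells bearing a TRE-luciferase sensor. Compounds were added alongside 1 nM (final) T3 to drive TR transactivation.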

[10] = qHTS assay to identify small molecule antagonists of the thyroid receptor (TR) signaling pathway (AID 743065); note: nearly all actives have a fitted effect of over 55% in size; note: potency is the fitted concentration of half-maximal effect
Procedure, shortened: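 Antagonism measured as loss of luciferase signal in GH3 cells stably carrying a TRE-luciferase reporter, co-treated with compound and T3 (1 nM final) for 23.5 h at 37 C. Viability was read in the same well by CellTiter-Fluor.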

[11] = test system: thyroid hormone receptor (rat, GH3 cells); experiment: qHTS assay to identify small molecule agonists of the thyroid receptor (TR) signaling pathway (AID 743066; calls by dose curve)
[12] = molecular target: Estrogen receptor (Homo sapiens) (UniProt P03372); experiment: qHTS assay to identify small molecule antagonists of the estrogen receptor alpha (ER-alpha) signaling pathway (AID 743069; active = well fitted curve in the direction sought with a large enough effect in the signal ratio in the repeat runs, not every such curve was filed as active; inconclusive = weak or mixed curves, or effect the other way; inactive = no such curve, though single readings can be large or run the other way; the % refers to the signal ratio; note: potency is the fitted concentration of half-maximal effect)
Procedure, shortened: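 Compound effects are measured against 17beta-estradiol stimulation in HEK293 cells with a UAS-controlled beta-lactamase reporter for ER-alpha. Exposure lasts 18 hr at 37C; LiveBLAzer B/G FRET substrate follows for 2 hr at room temperature.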

[13] = qHTS assay to identify small molecule antagonists of the estrogen receptor alpha (ER-alpha) signaling pathway - cell viability counter screen (AID 743074; calls by dose curve;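 note: HEK293 cells carrying ER-alpha-UAS-bla reporter stimulated with 17beta-estradiol; nearly all actives have a fitted effect of over 45% in size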; note: potency is the fitted concentration of half-maximal effect)
[14] = qHTS assay to identify small molecule antagonists of the estrogen receptor alpha (ER-alpha) signaling pathway using the BG1 cell line (AID 743080; calls by dose curve;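 note: BG1 cells stimulated with 17beta-estradiol alongside compound; nearly all actives have a fitted effect of over 25% in size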; note: potency is the fitted concentration of half-maximal effect); conditions: BG1Luc4E2 ERE-luciferase antagonist mode, luminescence; activity change, negative = inhibition: at 70.3 µM (top of the series)
Procedure, shortened: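 BG1Luc4E2, endogenous ER-alpha, 4xERE-luc; 5 d charcoal-stripped FBS, phenol red free; 24 h plating; cpd + 17beta-estradiol 21.5 h, 37 C/5% CO2; CellTiter-Fluor viability 30 min, then ONE-Glo luciferase 30 min RT.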

[15] = qHTS assay to identify small molecule antagonists of the estrogen receptor alpha (ER-alpha) signaling pathway using the BG1 cell line - cell viability counter screen (AID 743081);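 note: compound given together with 17beta-estradiol as the ER stimulus; nearly all actives have a fitted effect of over 45% in size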; note: potency is the fitted concentration of half-maximal effect
[16] = molecular target: Aromatase (Homo sapiens) (UniProt P11511); experiment: qHTS assay to identify aromatase inhibitors (AID 743083); note: nearly all actives have a fitted effect of over 55% in size; note: potency is the fitted concentration of half-maximal effect
[17] = qHTS assay to identify aromatase inhibitors - cell viability counter screen (AID 743084); note: potency is the fitted concentration of half-maximal effect
[18] = molecular target: Androgen receptor (Homo sapiens) (UniProt P10275); experiment: qHTS assay to identify small molecule antagonists of the androgen receptor (AR) signaling pathway (AID 743035; active = well fitted inhibition curve with a large enough effect in the signal ratio in the repeat runs, not every such curve was filed as active; inconclusive = weak or mixed curves, or effect the other way; inactive = no such curve, though single readings can be large or run the other way; the % refers to the signal ratio; note: potency is the fitted concentration of half-maximal effect)
Procedure, shortened: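 Using qHTS, AR-UAS-bla GripTite HEK293 cells received compound, then R1881, and were cultured 16 h at 37C/5% CO2 before a 2 h room-temperature LiveBLAzer B/G FRET substrate step and fluorescence measurement.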

[19] = molecular target: Estrogen receptor (Homo sapiens) (UniProt P03372); experiment: qHTS assay to identify small molecule agonists of the estrogen receptor alpha (ER-alpha) signaling pathway (AID 743075; calls by dose curve)
[20] = molecular target: Estrogen receptor (Homo sapiens) (UniProt P03372); experiment: qHTS assay to identify small molecule agonists of the estrogen receptor alpha (ER-alpha) signaling pathway using the BG1 cell line (AID 743079); conditions: BG1Luc4E2 cells, ERE-luciferase agonist, 22 h; activation: at 70.3 µM (top of the series); note: nearly all actives have a fitted effect of over 20% in size

Measured: Potency

Chain of Estrogen receptor (Homo sapiens) (P03372 whole entry, looked up): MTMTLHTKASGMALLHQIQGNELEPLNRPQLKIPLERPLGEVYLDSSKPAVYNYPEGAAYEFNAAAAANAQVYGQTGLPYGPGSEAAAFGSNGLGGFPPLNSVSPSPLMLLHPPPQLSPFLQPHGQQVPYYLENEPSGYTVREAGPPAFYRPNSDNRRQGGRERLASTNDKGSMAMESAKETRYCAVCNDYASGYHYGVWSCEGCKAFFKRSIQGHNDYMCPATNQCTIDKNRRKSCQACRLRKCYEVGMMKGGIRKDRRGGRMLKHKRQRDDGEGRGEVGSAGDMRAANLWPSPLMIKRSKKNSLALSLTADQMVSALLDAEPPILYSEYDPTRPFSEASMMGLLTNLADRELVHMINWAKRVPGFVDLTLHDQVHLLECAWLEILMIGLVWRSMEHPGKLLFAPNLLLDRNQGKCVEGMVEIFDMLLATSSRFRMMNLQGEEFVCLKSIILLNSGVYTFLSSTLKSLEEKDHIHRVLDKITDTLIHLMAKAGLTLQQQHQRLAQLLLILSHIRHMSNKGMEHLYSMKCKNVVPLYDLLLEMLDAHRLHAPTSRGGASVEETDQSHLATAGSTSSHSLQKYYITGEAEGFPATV
Chain of Androgen receptor (Homo sapiens) (P10275 whole entry, looked up): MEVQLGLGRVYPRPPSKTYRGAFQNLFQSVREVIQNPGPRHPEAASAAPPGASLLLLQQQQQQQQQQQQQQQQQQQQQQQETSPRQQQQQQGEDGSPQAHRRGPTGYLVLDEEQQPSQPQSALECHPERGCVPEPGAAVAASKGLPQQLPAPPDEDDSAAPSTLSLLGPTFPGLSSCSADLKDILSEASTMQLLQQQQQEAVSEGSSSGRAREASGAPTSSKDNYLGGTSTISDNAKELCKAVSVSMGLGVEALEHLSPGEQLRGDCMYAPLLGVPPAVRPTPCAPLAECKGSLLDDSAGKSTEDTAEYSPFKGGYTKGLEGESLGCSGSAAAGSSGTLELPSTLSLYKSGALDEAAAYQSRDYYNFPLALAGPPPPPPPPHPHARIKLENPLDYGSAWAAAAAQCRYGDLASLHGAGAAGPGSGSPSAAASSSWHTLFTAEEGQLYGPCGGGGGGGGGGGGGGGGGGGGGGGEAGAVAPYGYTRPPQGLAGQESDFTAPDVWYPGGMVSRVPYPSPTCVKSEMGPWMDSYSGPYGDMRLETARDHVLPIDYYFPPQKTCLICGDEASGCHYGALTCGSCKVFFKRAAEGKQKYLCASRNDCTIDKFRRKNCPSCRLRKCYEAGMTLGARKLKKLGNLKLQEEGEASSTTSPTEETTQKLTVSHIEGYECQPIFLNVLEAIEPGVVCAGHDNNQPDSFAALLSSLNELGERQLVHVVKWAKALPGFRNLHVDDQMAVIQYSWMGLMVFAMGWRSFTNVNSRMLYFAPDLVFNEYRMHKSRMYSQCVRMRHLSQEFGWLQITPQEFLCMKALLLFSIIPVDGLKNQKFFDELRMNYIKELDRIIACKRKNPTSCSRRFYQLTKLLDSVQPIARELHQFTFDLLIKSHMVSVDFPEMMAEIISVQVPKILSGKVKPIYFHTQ
Chain of Aromatase (Homo sapiens) (P11511 whole entry, looked up): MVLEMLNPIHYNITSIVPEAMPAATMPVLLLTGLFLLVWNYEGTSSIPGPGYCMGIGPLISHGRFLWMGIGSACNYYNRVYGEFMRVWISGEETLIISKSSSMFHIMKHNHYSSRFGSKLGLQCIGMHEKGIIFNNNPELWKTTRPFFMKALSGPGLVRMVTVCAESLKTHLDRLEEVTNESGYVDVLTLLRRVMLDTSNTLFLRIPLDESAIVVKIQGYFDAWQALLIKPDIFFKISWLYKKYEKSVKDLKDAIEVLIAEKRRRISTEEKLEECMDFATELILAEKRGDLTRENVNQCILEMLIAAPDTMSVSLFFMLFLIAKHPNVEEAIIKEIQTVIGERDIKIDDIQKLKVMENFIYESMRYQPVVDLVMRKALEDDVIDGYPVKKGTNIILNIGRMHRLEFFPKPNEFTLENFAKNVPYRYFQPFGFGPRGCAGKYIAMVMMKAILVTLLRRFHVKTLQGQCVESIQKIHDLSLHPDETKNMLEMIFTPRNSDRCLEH

CCN=C1C=CC(=C(c2ccc(N(CC)CC)cc2)c2ccc(N(CC)CC)cc2)c2ccccc21
active: [1] 24.4 µM | [2] 0.0192 µM | [3] 0.0305 µM | [4] 0.0192 µM | [5] 0.0434 µM | [7] 0.121 µM | [8] 43 nM | [9] 0.542 µM | [10] 0.121 µM | [12] 38.7 µM [cytotoxic] | [13] 19.4 µM | [14] 0.136 µM | [15] 30.5 µM | [16] 0.216 µM | [17] 9.63 µM
inactive: [6] | [11]

N[C@@H](CSSC[C@H](N)C(=O)O)C(=O)O
not listed: [8] | [12] | [14] | [19] | [20]
inactive: all other assays above

O=C(Nc1ccc(Cl)cc1)Nc1ccc(Cl)c(C(F)(F)F)c1
inactive: [19] | [15]
active: [1] 21.3 µM | [2] 4.22 µM | [3] 5.31 µM | [4] 5.31 µM | [5] 6.01 µM | [7] 23.7 µM | [9] 6.68 µM | [10] 5.31 µM | [13] 9.52 µM | [14] 21.1 µM | [16] 10.6 µM

O=C1c2c(O)ccc([N+](=O)[O-])c2C(=O)c2c([N+](=O)[O-])ccc(O)c21
inactive: [11]
active: [1] 8.63 µM | [2] 13.6 µM | [3] 6.8 µM | [4] 5.4 µM | [5] 6.85 µM | [7] 21.5 µM | [9] 6.8 µM | [10] 6.8 µM | [13] 38.5 µM | [15] 30.4 µM | [16] 6.06 µM | [17] 9.6 µM

Cc1ccc(N)cc1O
active: [2] 30.6 µM | [3] 56.1 µM | [4] 52 µM
not listed: [7] | [8] | [9] | [13] | [16] | [17] | [18]
inactive: all other assays above

O=Nc1ccc(NO)cc1
not listed: [6] | [8] | [10] | [18]
inactive: all other assays above

CCCN(CCc1cccs1)[C@H]1CCc2c(O)cccc2C1
active: [2] 18.8 µM | [3] 26.6 µM | [4] 23.7 µM | [16] 26.6 µM
not listed: [9] | [10] | [18]
inactive: all other assays above

COc1cccc(CCc2ccccc2OCC(CN(C)C)OC(=O)CCC(=O)O)c1 (centres undefined)
active: [2] 8.41 µM | [3] 10.6 µM | [4] 11.9 µM | [9] 23.7 µM | [10] 13.3 µM
not listed: [6] | [8] | [11] | [18]
inactive: all other assays above

Clc1ccc(C(Cn2ccnc2)OCc2c(Cl)cccc2Cl)c(Cl)c1 (centres undefined)
active: [2] 11.4 µM | [3] 12.7 µM | [4] 11.4 µM | [16] 10.1 µM
not listed: [9] | [10] | [11] | [12] | [18] | [19]
inactive: all other assays above

Cc1cn[nH]c1
inactive: all assays above

O=C(O)CC(=O)O
not listed: [6] | [8] | [12] | [14] | [18] | [19] | [20]
inactive: all other assays above

CCCSS/C(CCO)=C(\C)N(C=O)Cc1cnc(C)nc1N
active: [2] 5.31 µM | [3] 8.41 µM | [4] 13.3 µM | [9] 26.6 µM | [10] 23.7 µM | [16] 26.6 µM
not listed: [8] | [18]
inactive: all other assays above

CCc1cccc(C)c1
not listed: [6] | [8] | [10] | [18]
inactive: all other assays above

CSc1ccc2c(c1)N(CCC1CCCCN1C)c1ccccc1S2 (centres undefined)
active: [1] 54.7 µM | [2] 5.96 µM and 21.6 µM | [3] 6.68 µM and 17.2 µM | [4] 9.44 µM and 19.3 µM | [5] 23.9 µM and 21.8 µM | [9] 7.5 µM and 8.6 µM | [10] 7.5 µM and 9.65 µM | [12] 23.9 µM [inconclusive] | [13] 54.7 µM | [16] 27.2 µM | [17] 21.6 µM
inactive: [7] | [19] | [14]
inactive and 68.3 µM (active): [15]

CCCCOC(=O)C(C)CC (centres undefined)
active: [2] 12.2 µM | [3] 13.7 µM | [4] 13.7 µM | [5] 43.6 µM
not listed: [6] | [8] | [18]
inactive: all other assays above

O=S(=O)(O)CCCN1CCOCC1
not listed: [6] | [8] | [10] | [18]
inactive: all other assays above

C[Si](C)(C)Cl
inactive: all assays above

Cn1cnc2ncnc(N)c21
not listed: [6] | [8] | [18]
inactive: all other assays above

COC(=O)CC#N
not listed: [6] | [8] | [18]
inactive: all other assays above

CC1=C(/C=C/C(C)=C/C=C/C(C)=C/C(=O)Nc2ccc(O)cc2)C(C)(C)CCC1
inactive and 44.8 µM (active): [5]
inactive: [6] | [11] | [19]
active: [1] 44.8 µM | [2] 9.44 µM and 22.2 µM | [3] 13.3 µM and 9.94 µM | [4] 9.44 µM and 9.94 µM | [18] 23.9 µM and 14.2 µM | [7] 23.7 µM and 44.4 µM | [8] 29.8 µM and 28 µM | [9] 6.68 µM and 8.85 µM | [10] 5.96 µM and 7.89 µM | [12] 6.01 µM [inhibitor] | [15] 16.8 µM and 62.7 µM | [16] 13.3 µM and 28 µM | [17] 26.6 µM and 28 µM

O=C1NCN(c2ccccc2)C12CCN(CCCC(c1ccc(F)cc1)c1ccc(F)cc1)CC2
inactive: [5]
active: [1] 21.3 µM | [2] 6.68 µM | [3] 10.6 µM | [4] 9.44 µM | [7] 29.8 µM | [9] 3.35 µM | [10] 5.96 µM | [15] 26.6 µM

CCCCCCCCCCCCCC[n+]1ccccc1
active: [1] 13.8 µM | [2] 0.122 µM | [3] 0.077 µM | [4] 0.109 µM | [5] 12.3 µM | [7] 4.33 µM | [9] 6.86 µM | [10] 2.43 µM | [13] 24.5 µM | [14] 4.86 µM | [16] 6.11 µM | [17] 54.5 µM
inactive: [11] | [19]

O=C1NCCN1CCN1CCC(c2cn(-c3ccc(F)cc3)c3ccc(Cl)cc23)CC1
inactive: [6] | [19] | [15]
active: [1] 23.9 µM | [2] 944 nM and 1.5 µM | [3] 1.88 µM and 2.37 µM | [4] 1.68 µM and 2.66 µM | [5] 16.9 µM and 21.3 µM | [18] 16.9 µM and 21.3 µM | [7] 13.3 µM and 21.1 µM | [8] 11.9 µM and 18.8 µM | [9] 6.68 µM | [10] 5.96 µM | [13] 15.1 µM and 9.52 µM | [14] 29.8 µM | [17] 29.8 µM
